Abeta yeast res: restores growth of yeast expressing A-beta42 peptide | yeast expressing A-beta42, growth rescue, OD600, 48 h; response scale: 0% DMSO, 100% iron-clioquinol control | Potency, µM (titrated, usually from 46.1 µM), usual class: activators | hit rate 0.063% among 410,000 | AID 1347071; also: potency is read from the fitted curve at half-maximal effect; nearly all actives have a fitted effect of over 55% in size
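Yeast growth medium received pinned compounds, then yeast cells expressing toxic A-beta were added; plates incubated at 30 C for 48 hr. Growth read as absorbance at 600 nm, normalized to DMSO and equimolar FeCl3 plus clioquinol controls.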
aSyn yeast inh: inhibitors of alpha-synuclein toxicity in yeast | Yeast expressing alpha-synuclein, growth rescue, BacTiter-Glo, 24 h | Potency, µM (series often up to 46.1 µM), for the others: top-dose growth rescue (activation), most hits filed as activators | hit rate 0.14% among 370,000; also: potency is read from the fitted curve at half-maximal effect; % of control where 0% means no effect; nearly all actives have a fitted effect of over 65% in size
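Screening used galactose-induced yeast with toxic alpha-synuclein levels, exposed to compound for 24 hr at 30 deg C. Cell growth, read with BacTiter-Glo luminescence, gave the measured signal.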
TDP43 rescue: inhibitors of TDP-43 toxicity in yeast; TDP-43 expressing yeast growth rescue, BacTiter-Glo, 24 h; Potency, µM (top dose mostly 46.1 µM), for inactives: at the top dose growth rescue (activation), hits mostly activators; hit rate 1.8% among 410,000; AID 652104; also: potency is read from the fitted curve at half-maximal effect; % of control where 0% means no effect; nearly all actives have a fitted effect of over 50% in size
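Readout is BacTiter-Glo luminescence of cell growth, so inhibitors register as activators. TDP-43-expressing yeast at OD600=0.02 in galactose medium, after raffinose pregrowth to mid-log, were incubated with compound for 24 hr at 30 deg C.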
mIDH1 inhibitor: human IDH1 R132H inhibition; IDH1-R132H enzyme, NADPH consumption, diaphorase/resazurin fluorescence; Potency, µM (titrated, usually from 76.6 µM), inactives show top-dose activity change, negative = inhibition, actives largely listed as inhibitors; O75874; hit rate 0.093% among 390,000; also: potency is read from the fitted curve at half-maximal effect; % is scaled to controls: 0 for no effect and ±100 for the full control effect; nearly all actives have a fitted effect of over 65% in size
Target sequence (O75874 whole entry R132H, stated change not applied): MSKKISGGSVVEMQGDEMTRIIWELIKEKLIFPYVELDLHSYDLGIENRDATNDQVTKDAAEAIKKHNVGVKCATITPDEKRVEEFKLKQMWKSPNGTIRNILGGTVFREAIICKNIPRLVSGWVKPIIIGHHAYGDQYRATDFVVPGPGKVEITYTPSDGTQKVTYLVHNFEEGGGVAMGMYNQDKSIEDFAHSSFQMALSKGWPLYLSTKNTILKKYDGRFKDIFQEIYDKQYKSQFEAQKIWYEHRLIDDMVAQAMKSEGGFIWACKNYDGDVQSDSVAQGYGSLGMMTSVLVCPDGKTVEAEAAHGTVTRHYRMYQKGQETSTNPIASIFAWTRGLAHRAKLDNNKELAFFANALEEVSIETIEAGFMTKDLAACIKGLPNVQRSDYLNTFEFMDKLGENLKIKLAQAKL
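IDH1-R132H (0.5 ug/mL dispensed) in pH 7.5 Tris buffer was preincubated 30 min with compound, then given a substrate mix of 0.016 mM NADPH and 2 mM alpha-KG for 80 min at room temperature; remaining NADPH was read by diaphorase/resazurin fluorescence.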
LDHA block: LDHA (human) enzyme inhibition; hit rate 0.15% among 480,000; purified LDHA, NADH/diaphorase-resazurin fluorescence; stronger effect = lower value; P00338; activity change, % (values are at about 110 or 230 µM); in the data active = activity change below about -30%; inconclusive = mostly about -25% to -30%;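 also: plate controls were DMSO wells for no effect and wells without enzyme for full effect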
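Enzyme activity of human lactate dehydrogenase 5 (2 nM; 0.06 mM NADH, 0.2 mM pyruvate, 5 min, RT) is measured via a resazurin/diaphorase fluorescence readout of residual NADH.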
FUS suppressor: rescues growth of FUS-expressing yeast. S. cerevisiae FUS-expressing, growth rescue, OD600, 24 h. Potency, µM (doses to about 76.6 µM), usual class: activators. hit rate 0.24% among 390,000. AID 1347120;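 also: potency is read from the fitted curve at half-maximal effect; plate controls were DMSO vehicle for no effect and reference control for full effect; nearly all actives have a fitted effect of over 55% in size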
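Read-out: OD at 600 nm after 24hr at 30C, reporting rescue of FUS-induced yeast toxicity. Cells at OD 0.005 in galactose (2%) minimal medium; compounds tested in a dilution series; CP55940 titration from 92uM final as control.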
* hit, by the source's call; i = inactive; u = inconclusive; x = no result shown; ! = repeats disagree; [ ] = remark or other dose. The list is not random: actives were taken first. Their share in the collection is about 2%. Unless noted, calls follow the shape of the dose curve; as a rule, active = well fitted curve in the direction sought with a large enough effect; inconclusive = small, poorly fitted or top-dose-only effect, or another doubt; inactive = no such curve, though single readings can be large; an effect the other way counts as inactive or inconclusive.

SMILES	Abeta yeast res	aSyn yeast inh	TDP43 rescue	mIDH1 inhibitor	LDHA block	FUS suppressor
C=CCCC[C@@H]1OC(=O)CNC(=O)C([C@@H](C)CC)NC(=O)[C@@H]2CCCN2C(=O)C([C@@H](C)CC)OC(=O)[C@H](Cc2ccccc2)N(C)C(=O)[C@H](C(C)C)NC(=O)C1(C)C (some centres not stated)	i	11%	-2%	x	-2	4µM*
O=C(c1ccco1)c1cn(Cc2ccccc2)c2ccccc12	i	5%	22µM*	4%	-4	i
Cc1[nH]c2ccccc2c1/C=C/[N+](=O)[O-]	x	x	x	x	12	x
Clc1ccc(-c2ccc(CNC3CN4CCC3CC4)o2)c(Cl)c1 (configuration not stated)	x	x	x	x	2	x
CN(C)CCCN1CCC(=O)C2CCCCC21 (configuration not stated)	x	x	x	x	14	x
c1coc(CN2Cc3ccccc3-n3nncc3C2)c1	i	0%	4%	-2%	-32*	i
Nc1cnn(-c2ccccc2)c(=O)c1Cl	i	-1%	8%	9%	-3	i
O=C1NC(=S)NC(=O)C1=Cc1ccc(OCc2ccccc2)cc1	u	-67%	18µM*	0%	u	i
CC(C)(C)c1ccc(C(=O)Nc2ccc3nc(SCC(=O)N4CCCC4)sc3c2)cc1	i	x	u	4%	-3	u
C[C@]12CC[C@H](O)C[C@@H]1CC[C@H]1[C@H]3CCC(=O)[C@@]3(C)CC[C@@H]12	i	15%	u	-7%	-3	i
c1ccc(CCNC2CCCCCCC2)cc1	x	x	x	x	0	x
C/C=C/c1ccc2c(c1)OCO2	i	0%	7%	3%	-14	i
COc1ccc2[nH]c(C)c(CCNCc3ccccc3F)c2c1	x	x	x	x	8	x
O=c1oc2ccccc2c(O)c1[C@H]1c2ccc(O)cc2Oc2c1c(=O)oc1ccccc21	i	0.56µM*	5.6µM*	12%	-2	i
O=[N+]([O-])c1ccc(S(=O)(=O)N2CCn3cccc3C2c2ccccc2F)cc1 (configuration not stated)	i	x	22µM*	14%	2	u
N#CSCC(=O)N1c2ccccc2CCc2ccccc21	u	0%	18µM*	-22%	-3	x
O=C1c2ccccc2-n2nncc2C2c3cc(Br)ccc3CCN12 (configuration not stated)	i	-3%	35µM*	x	-3	i
O=P(Nc1cccc(Cl)c1)(Oc1ccccc1)Oc1ccccc1	u	22µM*	-16%[1.82 µM]	-6%	0	i
CCOc1ccc(CN2C(=O)c3ccccc3Sc3ccc(C(=O)N4CCC5(CC4)OCCO5)cc32)cc1	i	x	13µM*	-3%	-7	u
CCCCn1c(O)c(C(CC)=NCc2ccc(F)cc2)c(=O)[nH]c1=O	i	5%	22µM*	6%	-5	u
CCCn1c(C)c(C(=O)OCc2ccccc2)c2cc(O)ccc21	x	x	x	x	17	x
CC(N)Cc1ccc(N(C)C)cc1 (configuration not stated)	x	x	x	x	-7	x
COc1ccc(CN2CCN(Cc3ccccc3OC)CC2)cc1	i	-1%	7%	-4%	-37*	i
Cn1cnc([N+](=O)[O-])c1Sc1ccc([N+](=O)[O-])cc1	i	-18%	20µM*	3%	-7	i
C1NC2CC3CC1CC(C3)C2	x	x	x	x	-2	x
Nc1ccccc1C(=O)OCC(=O)N1CCc2ccccc21	i	-1%	0%	4%	-6	i
